From PubChem BioAssay
An excerpt weighted towards active compounds, which were near 4% of everything screened.
TIM10 inh: growth inhibitors of TIM10 yeast strain; S. cerevisiae TIM10 strain growth, BacTiter-Glo luminescence, 24 h; inhibition, % at 10 µM; 1.4% of 330,000 active;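 active = inhibition of 40% or more at the single tested concentration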;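 note: wild-type TIM10 isogenic control strain grown at permissive 25 °C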
tim23-1 inh: growth inhibitors of tim23-1 mutant yeast; S. cerevisiae tim23-1 growth, BacTiter-Glo luminescence, 24 h; inhibition, % at 20 µM; 1.3% of 330,000 active;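 active = growth inhibition of the mutant yeast at or above 50%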;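 note: temperature-sensitive mutant grown at 25 °C; plate controls were DMSO-treated mutant yeast for no effect and medium wells lacking yeast for full effect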
NALP1 inh: blocks the NALP1 inflammasome reconstituted in yeast; 0.61% of 280,000 active; inhibition, % at 10 µM; AID 2071; S. cerevisiae NALP1/ASC/caspase-1 growth, X-gal OD620, 72 h; in the data active = inhibition mostly above about 24%, no sharp cut-off; inactive = mostly below about 32%
NLRP3 yeast inh: NALP3 inhibition in yeast. Yeast reconstituted NLRP3/ASC/caspase-1, beta-gal luminescence, 24 h. inhibition, % at 10 µM. 0.39% of 330,000 active. AID 2825;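 active = inhibition of 50% or more; inactive = inhibition below 50%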;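 note: plate controls were induced DMSO wells for no effect and uninduced yeast grown without galactose for full effect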
tim10-1 inh: tim10-1 yeast growth inhibition; AID 463190; inhibition, % at 20 µM; S. cerevisiae tim10-1 ts strain growth, BacTiter-Glo, 24 h; 2.2% of 330,000 active;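 active = inhibition of at least 40%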;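 note: mutant grown at 25 °C; 0% = DMSO wells with yeast and 100% = wells holding no yeast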
NALP3 confirm: confirmation of NALP3 inhibitors in yeast; shares compounds with NLRP3 yeast inh; yeast expressing human NALP3, luminescence; inhibition, % at 10 µM; 81% of 1,300 active; AID 435006; in the data active = inhibition above about 48%
Casp1 ASC ctr: active in yeast caspase-1-ASC counter-screen for NALP3 inhibitors | shares compounds with NLRP3 yeast inh | yeast expressing Caspase-1-ASC, luminescence counter screen | inhibition, % at 10 µM | 66% of 1,000 active | AID 488784
NALP3 yeast rt: yeast NALP3 inhibition, confirmed on retest. 53% of 1,000 active. inhibition, % at 10 µM. shares compounds with NLRP3 yeast inh. AID 488794. yeast expressing human NALP3, luminescence read-out
tim10-1 conf: confirmation of tim10-1 mutant yeast growth inhibitors; shares compounds with tim10-1 inh; S. cerevisiae tim10-1 ts strain growth, BacTiter-Glo, 24 h; inhibition, % at 20 µM; 56% of 7,400 active;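 active = inhibition of yeast growth at or above a set limit in either of two repeat tests at 20 µM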;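 note: tim10-1 mutant grown at permissive 25 °C to find synthetic lethal compounds; 0% = DMSO yeast wells and 100% = medium wells without yeast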
TIM10 conf: TIM10 yeast growth inhibition, confirmed; inhibition, % at 10 µM; shares compounds with TIM10 inh; S. cerevisiae tim10 strain growth, BacTiter-Glo luminescence, 24 h; 63% of 4,600 active;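 active = inhibition of yeast growth at or above a set limit in either of two replicates at 10 µM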;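 note: this counterscreen used the strain with wild-type TIM10; 0% = yeast with DMSO and 100% = medium wells lacking yeast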
* hit, by the source's call; · = no result shown. Cut-off read from the data, not from the text of the source, unless noted: active = inhibition above about 50%; inactive = the rest.

SMILES	TIM10 inh	tim23-1 inh	NALP1 inh	NLRP3 yeast inh	tim10-1 inh	NALP3 confirm	Casp1 ASC ctr	NALP3 yeast rt	TIM10 conf	others
Cc1[nH]c2ccccc2c1C(=O)COC(=O)c1ccc([N+](=O)[O-])s1	71*	27	7	56*	-18	78*	85*	87*	83*
O=C(Nc1cccc(Cl)c1)c1ccc2c(c1)OCCO2	60*	50	23	78*	50*	92*	86*	76*	71*	tim10-1 conf=40*
c1ccc2c(CN3CCOCC3)csc2c1	-2	7	34	-5	6	·	·	·	·
CN(C)CCCN(C(=O)c1cc(-c2cccs2)nc2ccccc12)c1nc2ccc(F)cc2s1	49*	13	29	52*	32	65*	50*	46	32*
S=C(NCCSCc1ccc(Cl)c(Cl)c1)Nc1ccccc1	45*	36	·	62*	54*	71*	58*	39	-9	tim10-1 conf=28
CC1(C)CC2CC(C)(CN2C(=O)NC(=O)c2ccccc2)C1 (centres undefined)	17	19	27	-13	17	·	·	·	·
O=C1/C(=C/c2cccs2)SC(=S)N1c1cccc(O)c1	61*	47	-3	81*	41*	88*	94*	88*	61*	tim10-1 conf=57*
CSc1ccccc1C(=O)N(C)C(c1ccccc1)c1ccccc1	-5	22	-12	-5	14	·	·	·	·
COc1ccc2c(=O)c(-c3cnn(-c4ccccc4)c3)c(C)oc2c1	70*	46	-3	62*	48*	66*	59*	68*	65*	tim10-1 conf=29
Cc1ccc(N/N=C(\C#N)C(N)=S)cc1C	42*	30	11	67*	38	56*	42	41	26
Cc1ccccc1C(=O)Nc1scc(-c2ccc(Br)cc2)c1C(=O)O	53*	47	·	68*	22	77*	21	28	42*
COc1ccc(Sc2cc(C(F)(F)F)nc(-c3ccccn3)n2)cc1	45*	34	6	51*	37	64*	55*	45	31*
O=C(Nc1ccncc1)Nc1cccc(C(F)(F)F)c1	1	7	9	20	7	·	·	·	·
CCN1C(=O)/C(=C/C=C2/SCCN2C)SC1=S	-11	2	4	50	-13	33	·	·	·
Cc1cccc(NCc2ccc(Br)cc2)n1	10	1	10	26	4	·	·	·	·
Cc1c(Cc2ccccc2)sc(NC(=O)c2ccco2)c1C(N)=O	51*	49	4	85*	14	92*	95*	86*	51*
CC(C)(C)c1nn(-c2ccccc2)c2[nH]c(=O)c(CNCc3ccco3)cc12	23	38	-5	12	36	·	·	·	·
O=C(c1ccccc1Oc1ccc([N+](=O)[O-])cc1)N1CCOCC1	2	4	12	14	4	·	·	·	·
Cc1ccc(C(=O)NNC(=S)NC(=O)c2ccc(Cl)cc2)cc1	48*	36	-4	71*	38	78*	74*	72*	31*
CCOC(=O)c1ccccc1N1C(=O)CSC1=S	48*	42	28	54*	49*	48	48	35	45*	tim10-1 conf=27
COC(=O)CSc1nc(N2CCCCC2)c2c(c1C#N)CCCC2	27	17	9	6	25	·	·	·	·
c1ccc2[nH]c(CSc3nc4ccccc4s3)nc2c1	68*	23	6	59*	33	75*	55*	61*	59*
Cc1ccc(S(=O)(=O)NNc2ccccc2)c(C)c1	·	·	4	·	·	·	·	·	·
